Results: PubChem BioAssay (EPA / NIEHS)
Where “and” joins values, the source holds several entries; their conditions need not be identical. Identical values can stand only once. Records with an inconclusive call do not appear. Where a structure was tested more than once in an assay, its records may differ in their call. Calls of active or inactive are those of the source. How the source made its calls: active means hit-call score of the fitted dose curve at least 0.9, where 1 is the maximum; inconclusive means response in the unintended direction; inactive means score below 0.9.

How the values were obtained:
[1] = biological target: human Phosphodiesterase 4A1 (PDE4A1), PDE4A (gene 5141) (UniProt P27815); assay: NVS_ENZ_hPDE4A1: NovaScreen (NVS) Enzymatic Assay for human Phosphodiesterase 4A1 (PDE4A1) (AID 2283191)
Sequence of human Phosphodiesterase 4A1 (PDE4A1), PDE4A (gene 5141) (P27815 whole entry, looked up): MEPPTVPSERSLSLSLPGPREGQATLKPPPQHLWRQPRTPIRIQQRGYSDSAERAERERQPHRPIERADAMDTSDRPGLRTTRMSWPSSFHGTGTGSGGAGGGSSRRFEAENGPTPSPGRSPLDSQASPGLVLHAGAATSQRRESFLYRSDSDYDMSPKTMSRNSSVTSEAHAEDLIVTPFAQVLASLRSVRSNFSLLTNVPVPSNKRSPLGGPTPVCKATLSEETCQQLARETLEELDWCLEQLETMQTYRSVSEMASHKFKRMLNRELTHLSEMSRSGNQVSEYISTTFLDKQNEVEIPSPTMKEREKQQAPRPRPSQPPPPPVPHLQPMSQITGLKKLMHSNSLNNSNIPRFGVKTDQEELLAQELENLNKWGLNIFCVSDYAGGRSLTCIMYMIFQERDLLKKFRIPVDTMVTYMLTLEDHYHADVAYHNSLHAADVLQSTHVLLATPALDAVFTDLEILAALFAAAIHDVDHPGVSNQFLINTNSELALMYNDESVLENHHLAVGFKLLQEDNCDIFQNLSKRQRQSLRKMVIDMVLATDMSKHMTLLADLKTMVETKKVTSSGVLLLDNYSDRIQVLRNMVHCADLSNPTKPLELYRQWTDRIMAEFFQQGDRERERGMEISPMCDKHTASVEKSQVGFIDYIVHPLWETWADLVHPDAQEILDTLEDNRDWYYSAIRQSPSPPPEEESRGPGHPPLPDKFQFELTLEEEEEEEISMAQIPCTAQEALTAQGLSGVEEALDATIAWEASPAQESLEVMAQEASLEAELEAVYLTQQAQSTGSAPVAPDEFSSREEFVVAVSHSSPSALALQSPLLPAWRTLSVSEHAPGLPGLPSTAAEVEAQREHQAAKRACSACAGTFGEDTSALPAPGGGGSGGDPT
How it was run: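 Cell-free recombinant human PDE4A1 with fluorescent substrate; product separated by electrophoretic mobility shift, 1 h. Screened at 25 uM, then up to 50 uM in concentration-response; loss of signal fitted against DMSO.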

PPP2CA (gene 5515) = PPP2CA (gene 5515) (UniProt P67775); assay: NVS_ENZ_hPPP2CA: NovaScreen (NVS) Enzymatic Assay for human Protein Phosphatase 2 Aatalytic subunit Alpha (PPP2CA) (AID 2283199)
Sequence of PPP2CA (gene 5515) (P67775 whole entry, looked up): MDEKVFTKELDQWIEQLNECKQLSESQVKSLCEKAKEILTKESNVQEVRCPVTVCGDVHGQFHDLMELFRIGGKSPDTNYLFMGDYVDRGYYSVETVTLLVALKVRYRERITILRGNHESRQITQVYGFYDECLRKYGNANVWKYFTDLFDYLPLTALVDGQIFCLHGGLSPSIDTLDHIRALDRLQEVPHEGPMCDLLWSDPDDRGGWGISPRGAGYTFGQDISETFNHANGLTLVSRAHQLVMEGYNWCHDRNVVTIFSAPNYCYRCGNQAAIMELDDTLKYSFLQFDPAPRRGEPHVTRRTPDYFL
How it was run: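 Recombinant human PPP2CA with fluorescent substrate; product separated from substrate by electrophoretic mobility shift, read 1.33 h after dosing. Duplicate single-point at 25 uM, then singleton concentration-response up to 50 uM; loss of signal versus DMSO.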

[2] = biological target: Mitogen-activated protein kinase 3 (Homo sapiens) (UniProt P27361); assay: NVS_ENZ_hMAPK3: NovaScreen (NVS) Enzymatic Assay for human Mitogen-Activated Protein Kinase 3 (MAPK 3) (AID 2283177)
Sequence of Mitogen-activated protein kinase 3 (Homo sapiens) (P27361 whole entry, looked up): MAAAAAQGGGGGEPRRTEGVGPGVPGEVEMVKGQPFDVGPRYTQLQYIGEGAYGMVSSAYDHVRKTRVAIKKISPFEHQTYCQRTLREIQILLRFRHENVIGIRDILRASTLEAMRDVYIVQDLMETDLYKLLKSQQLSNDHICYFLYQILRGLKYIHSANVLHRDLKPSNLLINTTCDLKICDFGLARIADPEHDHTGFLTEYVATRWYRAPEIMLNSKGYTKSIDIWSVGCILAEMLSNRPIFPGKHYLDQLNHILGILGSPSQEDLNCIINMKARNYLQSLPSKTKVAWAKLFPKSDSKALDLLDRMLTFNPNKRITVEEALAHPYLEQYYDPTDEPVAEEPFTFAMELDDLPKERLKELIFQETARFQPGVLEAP
How it was run: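 Cell-free enzymatic assay with recombinant protein and specific substrate; fluorescence and electrophoretic mobility shift read-out 1 h after dosing. Primary screen duplicate at 25 uM; actives then run in concentration-response up to 50 uM, loss of signal versus DMSO.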

[3] = biological target: human Matrix Metalloproteinase-7 (MMP7), MMP7 (gene 4316) (UniProt P09237); assay: NVS_ENZ_hMMP7: NovaScreen (NVS) Enzymatic Assay for human Matrix Metalloproteinase-7 (MMP7) (AID 2283183)
Sequence of human Matrix Metalloproteinase-7 (MMP7), MMP7 (gene 4316) (P09237 whole entry, looked up): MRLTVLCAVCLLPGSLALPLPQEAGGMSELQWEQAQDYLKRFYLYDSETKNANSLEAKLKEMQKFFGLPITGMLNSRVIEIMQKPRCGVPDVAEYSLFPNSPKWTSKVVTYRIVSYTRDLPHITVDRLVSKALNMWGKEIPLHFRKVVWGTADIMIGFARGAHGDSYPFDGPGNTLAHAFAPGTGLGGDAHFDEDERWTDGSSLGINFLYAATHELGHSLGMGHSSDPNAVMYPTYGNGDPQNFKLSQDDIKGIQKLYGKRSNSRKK
How it was run: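 Cell-free fluorescence enzymatic assay read 1 h after compound addition, activity loss analyzed against DMSO. Primary duplicate testing at 25 uM; compounds meeting threshold rerun in singleton concentration-response up to 50 uM.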

[4] = biological target: human p21 Activated Kinase 4 (PAK4), PAK4 (gene 10298) (UniProt O96013); assay: NVS_ENZ_hPAK4: NovaScreen (NVS) Enzymatic Assay for human p21 Activated Kinase 4 (PAK4) (AID 2283189)
How it was run: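 Cell-free recombinant human PAK4 activity assay; fluorescent substrate and product separated by electrophoretic mobility shift, read 1 h after dosing. Initially tested in duplicate at 25 uM, relative to DMSO baseline.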

[5] = biological target: human Phosphodiesterase 5 (PDE5), PDE5A (gene 8654) (UniProt O76074); assay: NVS_ENZ_hPDE5: NovaScreen (NVS) Enzymatic Assay for human Phosphodiesterase 5 (PDE5) (AID 2283194)
How it was run: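 Recombinant human PDE5 with specific substrate, read 1 h after dosing by fluorescence with electrophoretic mobility-shift separation of substrate and product. Initial single-concentration duplicate screen at 25 uM, actives followed in concentration series; loss of activity versus DMSO.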

[6] = biological target: human Phosphodiesterase 10 (PDE10), PDE10A (gene 10846) (UniProt Q9Y233); assay: NVS_ENZ_hPDE10: NovaScreen (NVS) Enzymatic Assay for human Phosphodiesterase 10 (PDE10) (AID 2283195)
How it was run: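 PDE10A, cell-free; 1 h incubation; fluorescence intensity + electrophoretic mobility shift separating substrate/product; DMSO = baseline; 25 uM duplicate primary, CRC up to 50 uM.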

[7] = biological target: human Phosphoinositide 3-kinase alpha (PI3Ka), PIK3CA (gene 5290) (UniProt P42336); assay: NVS_ENZ_hPI3Ka: NovaScreen (NVS) Enzymatic Assay for human Phosphoinositide 3-kinase alpha (PI3Ka) (AID 2283196)
Sequence of human Phosphoinositide 3-kinase alpha (PI3Ka), PIK3CA (gene 5290) (P42336 whole entry, looked up): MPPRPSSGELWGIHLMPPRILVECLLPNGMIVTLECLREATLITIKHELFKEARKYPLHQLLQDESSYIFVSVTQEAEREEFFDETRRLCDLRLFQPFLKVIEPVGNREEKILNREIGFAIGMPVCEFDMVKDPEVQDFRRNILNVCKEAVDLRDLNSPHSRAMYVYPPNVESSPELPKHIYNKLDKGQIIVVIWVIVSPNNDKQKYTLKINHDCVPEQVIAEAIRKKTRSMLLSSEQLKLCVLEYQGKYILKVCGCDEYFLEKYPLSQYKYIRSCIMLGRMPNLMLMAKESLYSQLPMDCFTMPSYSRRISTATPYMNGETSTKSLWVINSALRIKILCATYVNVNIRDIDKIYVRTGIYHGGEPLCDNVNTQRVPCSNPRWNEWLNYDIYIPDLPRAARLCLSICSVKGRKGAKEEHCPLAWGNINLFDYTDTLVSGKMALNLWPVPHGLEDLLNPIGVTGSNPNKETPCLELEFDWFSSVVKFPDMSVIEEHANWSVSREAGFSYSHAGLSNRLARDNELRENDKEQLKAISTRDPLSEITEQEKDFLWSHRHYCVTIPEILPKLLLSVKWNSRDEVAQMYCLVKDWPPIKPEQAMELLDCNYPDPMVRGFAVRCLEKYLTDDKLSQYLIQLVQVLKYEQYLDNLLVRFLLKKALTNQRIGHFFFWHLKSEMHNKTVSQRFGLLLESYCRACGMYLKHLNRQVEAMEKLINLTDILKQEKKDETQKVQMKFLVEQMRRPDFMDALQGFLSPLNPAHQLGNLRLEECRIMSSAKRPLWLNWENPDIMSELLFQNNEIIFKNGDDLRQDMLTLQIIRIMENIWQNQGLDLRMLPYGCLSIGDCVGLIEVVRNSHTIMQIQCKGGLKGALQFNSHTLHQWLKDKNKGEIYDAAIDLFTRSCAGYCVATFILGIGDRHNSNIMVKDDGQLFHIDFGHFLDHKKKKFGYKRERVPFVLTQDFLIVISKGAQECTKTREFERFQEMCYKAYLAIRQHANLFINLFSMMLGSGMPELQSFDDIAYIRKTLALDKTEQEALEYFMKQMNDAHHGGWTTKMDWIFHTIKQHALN
How it was run: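 Enzyme activity as fluorescence after mobility-shift separation of substrate and product, 1 h reaction, recombinant human PI3Kα; concentration-response to 50 uM max for chemicals passing a 25 uM duplicate screen.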

[8] = biological target: Serine/threonine-protein phosphatase PP1-alpha catalytic subunit (Homo sapiens) (UniProt P62136); assay: NVS_ENZ_hPPP1CA: NovaScreen (NVS) Enzymatic Assay for human Protein Phosphatase 1 Aatalytic subunit Alpha (PPP1CA) (AID 2283200)
Sequence of Serine/threonine-protein phosphatase PP1-alpha catalytic subunit (Homo sapiens) (P62136 whole entry, looked up): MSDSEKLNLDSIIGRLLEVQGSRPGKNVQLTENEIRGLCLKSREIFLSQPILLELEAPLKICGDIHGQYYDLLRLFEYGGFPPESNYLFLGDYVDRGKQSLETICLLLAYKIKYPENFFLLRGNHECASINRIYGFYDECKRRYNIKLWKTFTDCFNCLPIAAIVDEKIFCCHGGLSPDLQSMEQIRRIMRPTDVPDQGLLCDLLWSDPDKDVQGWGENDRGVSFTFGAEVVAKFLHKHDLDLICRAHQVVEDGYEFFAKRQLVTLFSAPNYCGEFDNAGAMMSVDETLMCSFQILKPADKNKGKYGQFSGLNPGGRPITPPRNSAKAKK
How it was run: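 Recombinant enzyme activity read by fluorescence with electrophoretic mobility shift separating substrate from product, 1.33 h after dosing; loss of signal vs DMSO baseline. Primary screen in duplicate at 25 uM; actives retested in concentration-response up to 50 uM.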

[9] = biological target: human Protein Tyrosine Phosphatase Non-receptor Type 1 (PTPN1), PTPN1 (gene 5770) (UniProt P18031); assay: NVS_ENZ_hPTPN1: NovaScreen (NVS) Enzymatic Assay for human Protein Tyrosine Phosphatase Non-receptor Type 1 (PTPN1) (AID 2283201)
How it was run: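 Cell-free fluorogenic-substrate activity assay on recombinant enzyme, read 1.33 h after dosing by fluorescence and electrophoretic mobility shift; loss of signal vs DMSO baseline. Primary screen in duplicate at 25 uM, hits then run in concentration-response up to 50 uM.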

[10] = biological target: Tyrosine-protein phosphatase non-receptor type 11 (Homo sapiens) (UniProt Q06124); assay: NVS_ENZ_hPTPN11: NovaScreen (NVS) Enzymatic Assay for human Protein Tyrosine Phosphatase Non-receptor Type 11 (PTPN11) (AID 2283202)
Sequence of Tyrosine-protein phosphatase non-receptor type 11 (Homo sapiens) (Q06124 whole entry, looked up): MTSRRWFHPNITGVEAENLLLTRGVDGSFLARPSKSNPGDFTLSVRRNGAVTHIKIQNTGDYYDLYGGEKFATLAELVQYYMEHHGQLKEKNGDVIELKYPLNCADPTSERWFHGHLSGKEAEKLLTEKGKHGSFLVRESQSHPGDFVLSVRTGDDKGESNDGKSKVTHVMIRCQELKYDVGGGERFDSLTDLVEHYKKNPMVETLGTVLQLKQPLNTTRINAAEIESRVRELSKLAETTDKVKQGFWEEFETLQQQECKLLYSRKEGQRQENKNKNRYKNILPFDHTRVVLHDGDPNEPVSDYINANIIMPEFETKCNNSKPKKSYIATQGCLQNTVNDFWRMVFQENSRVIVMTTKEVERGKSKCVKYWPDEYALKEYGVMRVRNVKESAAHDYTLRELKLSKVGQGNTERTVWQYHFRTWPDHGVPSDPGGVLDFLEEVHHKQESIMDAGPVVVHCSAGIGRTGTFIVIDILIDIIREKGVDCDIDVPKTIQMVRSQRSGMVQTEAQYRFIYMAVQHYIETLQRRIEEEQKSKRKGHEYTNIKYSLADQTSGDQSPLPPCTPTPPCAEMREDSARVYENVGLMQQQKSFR
How it was run: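 Recombinant human PTPN11 activity on a fluorescent substrate, with substrate/product separated by electrophoretic mobility shift; read 0.5 h after dosing, loss of signal vs DMSO. Duplicate 25 uM screen, then concentration-response up to 50 uM.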

[11] = biological target: human Matrix Metalloproteinase-2 (MMP2), MMP2 (gene 4313) (UniProt P08253); assay: NVS_ENZ_hMMP2: NovaScreen (NVS) Enzymatic Assay for human Matrix Metalloproteinase-2 (MMP2) (AID 2283184)
How it was run: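 Cell-free recombinant MMP2 activity with a fluorescent substrate, read 1 h after dosing. Primary screen in duplicate at 25 uM; actives then run in concentration series; loss of signal fitted versus DMSO.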

[12] = biological target: human Matrix Metalloproteinase-9 (MMP9), MMP9 (gene 4318) (UniProt P14780); assay: NVS_ENZ_hMMP9: NovaScreen (NVS) Enzymatic Assay for human Matrix Metalloproteinase-9 (MMP9) (AID 2283190);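 further: cell-free recombinant MMP9 protease activity read by fluorescent substrate signal; active means inhibition seen as loss of fluorescence signal versus DMSO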
Sequence of human Matrix Metalloproteinase-9 (MMP9), MMP9 (gene 4318) (P14780 whole entry, looked up): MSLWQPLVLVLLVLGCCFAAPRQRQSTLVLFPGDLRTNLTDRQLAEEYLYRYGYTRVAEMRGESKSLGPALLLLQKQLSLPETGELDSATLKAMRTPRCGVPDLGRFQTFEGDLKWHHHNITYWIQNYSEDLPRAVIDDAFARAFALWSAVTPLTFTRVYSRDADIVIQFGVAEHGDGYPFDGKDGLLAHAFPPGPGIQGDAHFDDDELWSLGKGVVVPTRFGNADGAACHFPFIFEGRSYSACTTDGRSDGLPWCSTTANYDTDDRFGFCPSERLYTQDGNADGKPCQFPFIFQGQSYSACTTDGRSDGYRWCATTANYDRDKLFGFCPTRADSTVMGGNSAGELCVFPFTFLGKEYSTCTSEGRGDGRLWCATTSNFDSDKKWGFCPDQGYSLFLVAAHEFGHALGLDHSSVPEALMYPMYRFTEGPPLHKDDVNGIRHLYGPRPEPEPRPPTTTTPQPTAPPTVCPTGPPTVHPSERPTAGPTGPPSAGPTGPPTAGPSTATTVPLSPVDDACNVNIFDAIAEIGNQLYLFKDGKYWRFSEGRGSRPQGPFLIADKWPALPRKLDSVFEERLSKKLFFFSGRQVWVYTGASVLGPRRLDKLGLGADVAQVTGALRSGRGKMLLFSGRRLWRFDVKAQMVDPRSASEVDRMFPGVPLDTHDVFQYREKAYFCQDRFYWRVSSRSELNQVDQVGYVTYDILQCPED
How it was run: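 Cell-free fluorescence-intensity enzyme activity assay using extracted protein, read 1 h after dosing. Loss of signal versus DMSO baseline indicates inhibition; primary screen in duplicate at 25 uM, actives followed up in concentration series.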

[13] = biological target: human MAP Kinase-Activated Protein Kinase 2 (MAPKAPK2), MAPKAPK2 (gene 9261) (UniProt P49137); assay: NVS_ENZ_hMAPKAPK2: NovaScreen (NVS) Enzymatic Assay for human MAP Kinase-Activated Protein Kinase 2 (MAPKAPK2) (AID 2283178)
Sequence of human MAP Kinase-Activated Protein Kinase 2 (MAPKAPK2), MAPKAPK2 (gene 9261) (P49137 whole entry, looked up): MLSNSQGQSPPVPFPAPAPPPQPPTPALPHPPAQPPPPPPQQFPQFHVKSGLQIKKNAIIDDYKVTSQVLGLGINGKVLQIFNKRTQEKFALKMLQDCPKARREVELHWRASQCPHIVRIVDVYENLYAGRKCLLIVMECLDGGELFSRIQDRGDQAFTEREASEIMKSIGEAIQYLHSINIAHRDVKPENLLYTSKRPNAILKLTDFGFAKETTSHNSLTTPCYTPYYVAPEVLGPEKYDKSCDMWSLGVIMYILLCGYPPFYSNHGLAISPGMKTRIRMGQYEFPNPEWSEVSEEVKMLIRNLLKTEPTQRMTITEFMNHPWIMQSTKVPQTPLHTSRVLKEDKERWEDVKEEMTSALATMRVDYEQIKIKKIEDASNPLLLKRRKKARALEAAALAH
How it was run: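 Cell-free recombinant human MAPKAPK2 activity measured by fluorescence with electrophoretic mobility shift separation of substrate and product, 1 hr after dosing. Loss of signal versus DMSO; primary screen at 25 uM, concentration-response up to 50 uM.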

[14] = biological target: human Matrix Metalloproteinase-3 (MMP3), MMP3 (gene 4314) (UniProt P08254); assay: NVS_ENZ_hMMP3: NovaScreen (NVS) Enzymatic Assay for human Matrix Metalloproteinase-3 (MMP3) (AID 2283185)
How it was run: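 Cell-free recombinant human MMP3 activity, fluorescence intensity read 1 h after dosing. Primary screen duplicate at 25 uM, actives retested in concentration series; loss of signal vs DMSO baseline.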

[15] = biological target: human Mitogen- and Stress-activated Protein Kinase-1 (Msk1), RPS6KA5 (gene 9252) (UniProt O75582); assay: NVS_ENZ_hMsk1: NovaScreen (NVS) Enzymatic Assay for human Mitogen- and Stress-activated Protein Kinase-1 (Msk1) (AID 2283187)
How it was run: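 Recombinant kinase with fluorescent substrate; product separated by electrophoretic mobility shift, read 1 h after dosing. Screened in duplicate at 25 uM; hits (e.g. ≥30% inhibition) tested in concentration–response up to 50 uM. DMSO baseline.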

[16] = biological target: cAMP-dependent protein kinase catalytic subunit alpha (Homo sapiens) (UniProt P17612); assay: NVS_ENZ_hPKA: NovaScreen (NVS) Enzymatic Assay for human Protein Kinase A (PKA) (AID 2283192)
How it was run: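 Recombinant human PKA with specific fluorescent substrate, product separated by electrophoretic mobility shift, read 1 h after dosing. Primary screen at 25 uM in duplicate; actives then run in concentration-response up to 50 uM, activity relative to DMSO.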

`CCC(=O)Nc1ccc(Cl)c(Cl)c1` was tested, and the AC50 [1] was 25 µM (active) and the outcome (PPP2CA (gene 5515)) was “inactive”.
For `CN(C)[C@@H]1C(=O)C(C(N)=O)=C(O)[C@@]2(O)C(=O)C3=C(O)c4c(O)cccc4[C@@](C)(O)[C@H]3[C@H](O)[C@@H]12`, the AC50 [2] was 19.1 µM (active), the outcome [2] was “inactive” and the outcome [3] was “inactive”. The AC50 [4] was 9.28 µM (active), the outcome [4] was “inactive” and the AC50 [1] was 23.1 µM (active). The AC50 [5] was 6.97 µM (active), the outcome [6] was “inactive” and the AC50 [7] was 4.72 µM (active) and 4.22 µM (active) and 15.1 µM (active). For the same compound, the outcome [7] was “inactive”, the AC50 (PPP2CA (gene 5515)) was 23.1 µM (active) and the AC50 [8] was 17.4 µM (active). The AC50 [9] was 23.1 µM (active) and the AC50 [10] was 10.9 µM (active) and 2.67 µM (active).
For `C=C(C)[C@H]1Cc2c(ccc3c2O[C@@H]2COc4cc(OC)c(OC)cc4[C@@H]2C3=O)O1`, the outcome [10] was “inactive”.
With `CCCCN(CC)c1c([N+](=O)[O-])cc(C(F)(F)F)cc1[N+](=O)[O-]` the outcome [8] was “inactive”.
`Cc1ccn2nc(S(=O)(=O)Nc3c(F)cccc3F)nc2n1` was tested, and the outcome [2] was “inactive”, the outcome [11] was “inactive” and the outcome [12] was “inactive”. For the same compound, the outcome [7] was “inactive”.
In the case of `CCNc1nc(Cl)nc(NC(C)(C)C#N)n1`, the AC50 [1] is reported as 0.39 µM (active) and the AC50 [5] is reported as 13.6 µM (active).
`CCCOCC(=Nc1ccc(Cl)cc1C(F)(F)F)n1ccnc1` was tested, and the outcome [12] was “inactive” and the outcome [1] was “inactive”.
For `Nc1c(Cl)cc([N+](=O)[O-])cc1Cl`, the outcome [13] was “inactive”, the outcome [14] was “inactive” and the outcome [15] was “inactive”. The outcome [16] was “inactive”.
`CN(C)C(=O)Nc1cccc(C(F)(F)F)c1` was tested, and the outcome [2] was “inactive”.
In the case of `N#CSCSC#N`, the outcome [13] is reported as “inactive” and the outcome [3] is reported as “inactive”.
With `O=[N+]([O-])c1cc(C(F)(F)F)c(Cl)c([N+](=O)[O-])c1Nc1ncc(C(F)(F)F)cc1Cl` the outcome [7] was “inactive” and the outcome [8] was “inactive”.
In the case of `CCC(=NOC/C=C/Cl)C1=C(O)CC(C2CCOCC2)CC1=O` (stereo not given), the outcome [10] is reported as “inactive”.
For `CSc1nc(NC(C)C)nc(NC(C)C)n1`, the AC50 [1] was 3.43 µM (active) and the AC50 [5] was 5.79 µM (active).
With `COc1ccc(C(=CC(=O)N2CCOCC2)c2ccc(Cl)cc2)cc1OC` the outcome [2] was “inactive” and the AC50 [1] was 0.0383 µM (active).
`CCc1cnc(C2=NC(C)(C(C)C)C(=O)N2)c(C(=O)O)c1` (stereo not given) was tested, and the AC50 [3] was 8.62 µM (active).
In the case of `COP(=O)(OC)SCn1c(=O)oc2cc(Cl)cnc21`, the outcome [12] is reported as “inactive”.
In the case of `CCOP(=S)(OCC)Oc1cc(C)nc(C(C)C)n1`, the outcome [3] is reported as “inactive”, the outcome [1] is reported as “inactive” and the outcome [8] is reported as “inactive”.
